Test results from PubChem BioAssay (NCI).
This is part of a sample that, as a whole, favours compounds with a hit. Of some 83,000 tested, about 20% had one in any assay.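 Assay: single dose, 48 h. Readout: percent growth (0 = no net growth; negative = cell death). Active: <10.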 Calls of active or inactive are those of the source.

System: HL-60(TB) leukemia
Test: NCI-60 one-dose screen, 48 h (100 = growth as untreated, 0 = no growth, -100 = all killed)
Settings: 10 µM unless noted

| SMILES | growth |
| --- | --- |
| CNc1nc2ncc(-c3c(C)noc3C)cc2n1Cc1ccccc1 | 8.97% (active) |
| CC(C)CCC[C@@H](C)[C@H]1CCC2C3=CCC4C(=O)C=CC(=O)C4C3CC[C@@]21C (stereo not given in full) | -5.46% (active) |
| CCOC(=O)c1cnn2c3ccccc3n(S(=O)(=O)c3ccc(OC)cc3)c12 | 4.77% (active) |
| C=C1C(=O)O[C@H]2[C@H]1CC/C(Cn1cc(-c3ccccc3)nn1)=C\CC[C@@]1(C)O[C@@H]21 | -28.9% (active) |
| NS(=O)(=O)c1ccc(N2CC(c3nc4ccccc4[nH]3)CC2=O)cc1 (stereo not given) | 99.4% (inactive) |
| Cc1ccc(/C=C2\CN(C(=O)CCN3CCC(=NO)CC3)C/C(=C\c3ccc(C)cc3)C2=O)cc1 | -11.3% (active) |
| CCc1cccc2c1S/C(=C/c1ccc(OC)cc1)C2=O | 5.21% (active) |
| CCCCCCCCn1ccc2cc(NC(=O)Cn3cc(CN4CCOCC4)nn3)ccc21 | 97.4% (inactive) |
| COC(=O)c1ccc(NC(=O)CCl)cc1 | 81.6% (inactive) |
| CCN1C(=O)N(CC)C2C1NC(=S)N2/N=C/c1ccc(OC)cc1 (stereo not given) | -12.1% (active) |
| C[N+](C)(C)CCCCCCCCCC[N+](C)(C)C | 96.5% (inactive) |
| O=S(=O)(NCCNc1nccc(-c2c(-c3ccc(F)c(O)c3)nc3occn23)n1)c1ccc(Cl)cc1 | 96.6% (inactive) |
| CC/C=C\C/C=C\C[C@H](O)C/C=C1/C(=O)C=C[C@@H]1C/C=C\CCCC(=O)O | 32.6% (inactive) |
| C=CCSSc1ncnc2c1ncn2C1OC(CO)C(O)C1O (stereo not given) | 21.5% (inactive) |
| O=[N+]([O-])c1cccc(-c2cc(-c3cc(Br)ccc3O)[nH]n2)c1 | -17.1% (active) |
| N=C(N)c1ccc(-c2ccc(-c3ccc(Cl)cc3)o2)nc1 | 110% (inactive) |
| COC(=O)c1cc(-c2ccccc2)[nH]c1N/N=C/c1c(Cl)cccc1Cl | -42.9% (active) |
| CC(=O)NCCN | 103% (inactive) |
| Cn1ccnc1C(=O)/C=C/c1ccc(C(=O)Nc2ccccc2F)cc1 | 5.22% (active) |
| COc1cc(NC(N)=NCC(C)(C)COc2ccc(C(F)(F)F)cc2)cnc1C#N | 24.7% (inactive) |

| SMILES | growth |
| --- | --- |
| CCOC(=O)Cc1cnc(N/N=C(\C)c2cc3ccccc3o2)s1 | 65.2% (inactive) |
| NNC(=O)c1ccc(-n2nc(-c3ccccc3)c3ccccc32)cc1 | 93% (inactive) |
| COc1c(C)c(C)c(OC)c2c1[nH]c(=O)c1c3cccnc3cn21 | 112% (inactive) |
| CC/C(=C(/c1ccc(Cl)cc1)c1ccc(OCCCN(C)C)cc1)c1ccc(OC)cc1 | 46.2% (inactive) |
| C=C1c2nc3ccccc3n2C=C(c2ccc(Cl)cc2)N1Cc1ccccc1 | 60.1% (inactive) |
| CCOC(=O)c1cnc2cc(Cl)c(F)cc2c1Nc1cccc(NS(C)(=O)=O)c1 | 105% (inactive) |
| CSc1nc(Nc2cccc(NC(=O)CCl)c2)c(C#N)c(-c2cccc([N+](=O)[O-])c2)n1 | 30.3% (inactive) |
| CCOc1ccc(-n2nc(C(=O)Nc3ccccc3)nc2-c2cc(OC)c(OC)c(OC)c2)cc1 | 32.9% (inactive) |
| CC1(C)CC[C@]2(C(=O)NCC#CCN3CCOCC3)CC[C@]3(C)C(=CC[C@@H]4[C@@]5(C)Cc6c([nH]c7ccccc67)C(C)(C)[C@@H]5CC[C@]43C)[C@@H]2C1 | 62.7% (inactive) |
| O=c1c2cccc(Cl)c2sc2c(NCCCNCCO)nc3ccccc3c12 | -17.8% (active) |
| CO[C@H]1/C=C/O[C@@]2(C)Oc3c(C)c(O)c4c(O)c(c(/C=N/N5C(C)CN(Cc6ccc(C#N)cc6)CC5C)c(O)c4c3C2=O)NC(=O)/C(C)=C\C=C\[C@H](C)[C@H](O)[C@@H](C)[C@@H](O)[C@@H](C)[C@H](OC(C)=O)[C@@H]1C (stereo not given in full) | -37% (active) |
| COC(=O)C(C)NC1=C(Cl)C(=O)C(NC(C)C(=O)OC)=C(Cl)C1=O (stereo not given) | 97.8% (inactive) |
| COc1cc2c(c(Br)c1N)-c1cc(Br)c(N)cc1C2=O | 88.9% (inactive) |
| Cn1c(=O)c(F)c(Nc2ccc(I)cc2F)c2c(=O)n(C[C@@H](O)CO)cnc21 | 15.8% (inactive) |
| CCc1cc(Cl)c(OC)c(C(=O)NCC2CCCN2CC)c1O (stereo not given) | 84.6% (inactive) |
| CSC1=C(N)C(=O)c2[nH]cc(CO)c2C1=N | -28.1% (active) |
| O=C(NC1CCCCC1)OCc1c(COC(=O)NC2CCCCC2)c(-c2ccc(Cl)c(Cl)c2)n2c1CCC2 | -35.6% (active) |
| COc1cccc(/C=N/NC(=S)NC2CC3CCC2C3)c1O (stereo not given) | 71.3% (inactive) |
| C=C1C(=O)O[C@H]2[C@H]1CC/C(COC(=O)C(=O)c1cn(C)c3ccc(OC)cc13)=C\CC[C@@]1(C)O[C@@H]21 | -38.7% (active) |
| COc1ccc(C(=O)c2cc(OC)c(OC)c(OC)c2)cc1O | -29.1% (active) |
